Hit rate of the full screen: of about 31,000 sequences, about 1,400 (4.5%) were called active. This is one part of a sample in which actives are shown more often than they occur. Values without a mark were called inactive.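 How the source made its calls: active means median seed-adjusted z-score above 1 or below -1; inactive means the rest.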

The nature of this test: Novel Modifiers of Survival Motor Neuron (SMN) Protein: Gene Identification via Genome-wide siRNA Screen.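 Further: luminescence tracks full-length SMN protein made from the SMN2 reporter.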 Particulars: HEK293T SMN2-luciferase reporter, siRNA knockdown, 72 h; actives lie on both sides. An outline of the steps:
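HEK293T cells stably carrying an SMN2 promoter/splicing cassette–luciferase reporter were reverse-transfected with 1 pmol siRNA per well (druggable-genome library, 3 siRNAs per gene) and grown 72 h at 37 °C. Luminescence, normalized to negative-control siRNA and log10-transformed, was scored as MAD.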
A general note: Reporter assays use an easily measured gene product as a stand-in for the process of interest.
For the sequence GGAACUUACGAUGCAGGAATT against GALNT13, the median seed-adjusted z-score is -0.0149.
Then GAUCAAUUACGAAAUCUCATT against MED30, with -2.06 (active).
As to CAUUAGAUCUGUGAUUAGATT against MCOLN3, the median seed-adjusted z-score is -0.09.
Then AGAACAACCGGAUUCGAGATT against LRRC52, with 0.118; and CUCUAUGAAUAUUGUAUUATT against BUD31, with 0.0554; and CAGUCAAGCUUGGAGUUAATT against SYTL3, with 0.236.
On to CCCAAUGCCUGUUUAUUCATT against POLR2J3, for which the median seed-adjusted z-score is -5.42 (active).
The result for GCACUGAUGACAACAACUATT against HTR1F reads -0.127.
Then GGAUAUCACAGAAGGAUAUTT against ANXA4, with -0.0932; and CAUGGAAAAUGAUGACGAATT against PPP4R2, with 0.211.
The result for GAGUCUGUUUUACGACAAATT against TMPRSS11D reads -0.0643; that for CUUAAUCACUUGCAUAAAATT against GALR1, -0.721; that for CGUGUACCCGUUUGACUUUTT against SGSH, 0.383.
In the case of GCAUAAGAGGGAAUUCACATT against TAGLN, the median seed-adjusted z-score is 0.0485.
Then GCUGUACACCGGCAUCGUATT against SLC5A5, with 1.01 (active).
Then GCAUUUGAGCAUGAAAAUATT against VPS29, with -0.408.
Then CCAUGACAACUUUCACUGATT against AGFG2, with -0.289; and CGGACCGGCAGAGAACAAATT against PLA2G10, with 1.07 (active); and AACUGGACCUUAAAAAGAATT against POU4F3, with 0.
Regarding GAAUUCGACCAGUAUUUGATT against SOX7, the median seed-adjusted z-score is -0.387.
Then GGUUAGAAGAGGUGUCUAATT against NUMB, with -0.599; and GGCAUUACGUUUCUAGGUATT against AQP6, with 0.008.
Then ACAAGCACCUAGACCAUGATT against ANGPTL4, with 1.37 (active).
The result for GCCUUAAGAUCUCGGCGUATT against PTPRK reads 0; that for AGCUGAAAAUUGAGAACAATT against TBX4, 0.968; that for CGACCAUUGGAGAUGUUAATT against SCML2, -0.538.
In the case of CGACGACGUGCAAGACCAATT against ZNF787, the median seed-adjusted z-score was -0.0628.
As for GCCUAGAAGUGGAACGUGUTT against IFT57, the median seed-adjusted z-score was -1.1 (active).
The result for CACCCAUGCUGACAGUGAATT against HLA-DMA reads -0.00543; that for CCCACCAAAUUGCACAAUATT against KLF13, -0.501.
Turning to CAAACUAUCUCUGAAAAUATT against TRYX3, the median seed-adjusted z-score is 2.3 (active).
Then CCCUGACUGCAACUGCUUUTT against LDLRAD2, with -0.459; and GAGACAAACUAAUUGAGAATT against PPP1R8, with -0.029; and GGCUCUCUGUCAACUAUGATT against MGC21874, with -0.354.
Then ACGCUGUCCUGGUUCUUCATT against DGAT2L3, with 0.247.
The result for GGGUGUAAAAUGCACGUUUTT against CLDN16 reads -0.868.
For GGAAAACUGCGGCUGCAAATT against AP1S1, the median seed-adjusted z-score was -1.04 (active).
Then CACCCGCGCUCAUGAGAAATT against KLC2, with 0.0706.
For GACCGUACGAGGCAAGUAATT against PAX1, the median seed-adjusted z-score was -0.111.
Regarding CCAUCUCAGGAGUUAGCUATT against ZNF281, the median seed-adjusted z-score was 1.19 (active).
The result for GCAUGAACGCGGUCAUGAUTT against RAB40C reads -0.161; that for CCUACAAUGUGGUGCAUAUTT against DYRK4, -0.824; that for GGCUAGCCCUAGUAUGGAATT against CCAR1, -1.18 (active).
Then CCUUCACACGUACCACAAATT against TEKT2, with -0.349; and GGAAGGACUGCGAACCUUATT against POLM, with -1.55 (active); and GGAGCACAAUAGAUCUGAATT against SEPX1, with -0.0545.
Regarding AGAGGUACGUCUACAGUAUTT against F2R, the median seed-adjusted z-score is -0.392.
Then GAAUGAUGAUGCAUGCCUUTT against MS4A10, with -0.24.
Then CGGCUAGAAGAGGAACAGATT against LSG1, with 1.31 (active); and GAUGGAAACAUUGAAUAUATT against GTPBP2, with -0.166.
Then CGCUGAUACUAACAAUUGATT against AOX1, with -0.0717.
As for AGAUGUACCUGUUCGUGUATT against DNASE1L2, the median seed-adjusted z-score was -0.228.
Then CCUCGAUAUUUUAACCUUUTT against EID2, with -1.04 (active); and GCCGAGUCAGUAUCUAUGATT against STARD13, with -0.0337.
Then CACCAGCUAUGAACGAGAATT against THOC2, with -1.22 (active); and GGAAUACAGUGACGACAAATT against ING5, with -0.193.
The result for GCUGUUAAGUAUGCCCUUATT against AKR1A1 reads -0.255; that for GCUCCAGUCUUUUCGCAAATT against DSG4, -0.0211.
As to ACAUCUCACGGAUCCUUAATT against PAX4, the median seed-adjusted z-score was 0.0811.
Then “GGAAUGGUUUAAAAUAGAATT against NUDT3”, with 0.674; and CCAACUCGGCAAAACCGUUTT against NDUFS3, with -0.54.
The result for GACCUUCCUAGUUUCCUGATT against GIPC1 reads 0; that for GGGAGACCUCGAUCGUGAATT against RASA4, -1.11 (active); that for GGAAGAAAUUAGCUAAAAATT against MKI67IP, 0.426.
Then CAACGGCAGGAAAUUCUAATT against KLRA1, with 0.918; and GGAUUCAUCCGGUCCAGAUTT against PEX5L, with 0.0982; and GGUGCGGAGAGAUGAGAUATT against PPM1M, with 0.
As for GGACAAGAUUGGUGGGUUATT against PEX1, the median seed-adjusted z-score is 0.227.
Then CUCUCUCUCGGAAUCUGAATT against POLR2L, with -1.19 (active).

Source of the values: PubChem BioAssay AID1347426 (Functional Genomics Laboratory (NCATS/FGL), 2020).
